Data taken from PMC4336329 (PLoS ONE, 2015).
Screen size: about 310,000 compounds; about 14,000 (4.5%) showed an effect of 50% or more. The effect is printed as a negative number. This excerpt belongs to a sample that is enriched for strong results.

biological target: human ether-à-go-go-related gene (hERG) potassium channel (human, UniProt Q12809); assay: primary screen, population patch clamp on CHO cells stably expressing hERG; higher = less effect of the substance
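Note: peak tail current of the secondary pulse compared with the same well before compound.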

Sequence of human ether-à-go-go-related gene (hERG) potassium channel (Q12809 whole entry, looked up): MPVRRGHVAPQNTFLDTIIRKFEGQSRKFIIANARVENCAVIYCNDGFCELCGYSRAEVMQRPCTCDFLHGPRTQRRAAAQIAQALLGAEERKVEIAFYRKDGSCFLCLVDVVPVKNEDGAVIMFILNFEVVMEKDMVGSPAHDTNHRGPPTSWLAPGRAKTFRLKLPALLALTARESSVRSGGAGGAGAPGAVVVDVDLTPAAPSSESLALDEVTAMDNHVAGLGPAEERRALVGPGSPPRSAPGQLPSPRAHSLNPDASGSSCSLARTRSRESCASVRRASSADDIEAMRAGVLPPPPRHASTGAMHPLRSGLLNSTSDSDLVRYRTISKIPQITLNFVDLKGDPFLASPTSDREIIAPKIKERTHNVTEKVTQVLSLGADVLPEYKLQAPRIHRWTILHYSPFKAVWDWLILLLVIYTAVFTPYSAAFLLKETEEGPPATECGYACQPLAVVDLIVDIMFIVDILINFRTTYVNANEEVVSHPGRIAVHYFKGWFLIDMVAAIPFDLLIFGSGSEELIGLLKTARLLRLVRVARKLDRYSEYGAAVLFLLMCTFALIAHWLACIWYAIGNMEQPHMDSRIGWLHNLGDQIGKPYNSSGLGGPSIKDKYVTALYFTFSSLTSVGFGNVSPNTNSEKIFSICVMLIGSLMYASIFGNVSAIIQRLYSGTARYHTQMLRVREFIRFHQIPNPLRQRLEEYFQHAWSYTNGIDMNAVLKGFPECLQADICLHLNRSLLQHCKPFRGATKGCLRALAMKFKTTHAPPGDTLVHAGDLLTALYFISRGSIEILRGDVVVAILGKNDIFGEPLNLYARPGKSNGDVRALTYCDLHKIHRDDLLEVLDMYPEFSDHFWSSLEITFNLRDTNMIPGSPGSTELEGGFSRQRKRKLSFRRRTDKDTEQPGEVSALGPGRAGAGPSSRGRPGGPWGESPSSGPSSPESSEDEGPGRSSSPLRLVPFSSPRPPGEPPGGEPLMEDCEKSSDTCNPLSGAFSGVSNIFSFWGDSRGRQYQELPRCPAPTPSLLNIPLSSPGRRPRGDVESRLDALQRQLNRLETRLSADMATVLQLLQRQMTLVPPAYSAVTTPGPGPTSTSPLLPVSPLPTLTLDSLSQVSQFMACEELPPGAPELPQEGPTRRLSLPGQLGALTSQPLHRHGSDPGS

Row | SMILES | hERG current change (%, negative = inhibition) at 10uM
1 | Cc1ccc(-n2c(C)c3c(C)nnc(C)c3c2C)cc1C | -34%
2 | COc1ccc(-c2nc3n(n2)C(c2cccnc2)C(C(N)=O)=C(C)N3)cc1 (centres unmarked) | -17.3%
3 | CCOC(=O)C1(CCOc2ccccc2)CCN(Cc2ccc(OC)c(COC)c2)CC1 | -80.2%
4 | CCc1c(C)c(C#N)c2nc3ccccc3n2c1NCc1ccco1 | -35.4%
5 | Cc1cc2cc(CN(CCCO)S(=O)(=O)c3cccc4nsnc34)c(=O)[nH]c2cc1C | 0.493%
6 | NC(=O)Cn1cnc(-c2ccccc2)c1 | 9.58%
7 | CCN(c1ccccc1)S(=O)(=O)c1cccc(C(=O)NCC2(N(C)C)CCCCC2)c1 | -60.5%
8 | O=C(c1ccc(C(=O)N2CCCc3ccccc32)nc1)N1CCCc2ccccc21 | -9.08%
9 | CCCN(CCC)CCCNC(=S)Nc1ccc2nc(N3CCN(CC)CC3)cc(C)c2c1 | -3.08%
10 | CCN(CC)CCNc1ncnc2c1[nH]c1ccc(OC)cc12 | -63.4%
11 | Cc1ccc(S(=O)(=O)NCC(=O)OCC(=O)c2ccc(Br)s2)cc1 | -52.7%
12 | O=C(NCC(c1ccco1)N1CCc2ccccc2C1)c1ccc(Br)cc1 (centres unmarked) | -12.6%
13 | O=C(CCC(=O)N1CCN(S(=O)(=O)c2ccc(Cl)cc2)CC1)NCc1ccccc1 | -14.8%
14 | O=C(c1ccco1)N1CCN(c2cc(N3CCOCC3)c(F)cc2[N+](=O)[O-])CC1 | -49.6%
15 | O=C(COC(=O)c1ccc2c(c1)S(=O)(=O)N=C1CCCCCN12)NCCc1ccc(F)cc1 | -3.75%
16 | O=S(=O)(c1ccccc1)N1CCC(O)(CN2CCN(c3ccccc3)CC2)CC1 | 12.2%
17 | COc1ccc(CCNC(=O)c2c(C)nc3ccccn23)cc1OC | -64.3%
18 | O=C(O)C(=O)O.c1ccc(-c2ccccc2OCCCCN2CCCCCC2)cc1 | -77.5%
19 | COc1ccc(-c2cc(CNS(=O)(=O)c3ccc(NC(C)=O)cc3)on2)cc1 | 18.6%
20 | COc1ccc(-c2noc(CN(C(=O)c3cccs3)C(C)C)n2)cc1 | -28.6%
21 | COc1ccc(CCN=c2c([N+](=O)[O-])nn(-c3cccc(C)c3)n2O)cc1OC | -34.1%

Row | SMILES | hERG current change (%, negative = inhibition) at 10uM
22 | CC1(C)Cc2c(C#N)c(NCCc3ccccc3)nc(-c3ccco3)c2CO1 | 12.5%
23 | CCOC(=O)N1CCN(CC(O)COc2cc(C)ccc2C(C)C)CC1.Cl (centres unmarked) | -26.8%
24 | Cn1nc(-c2ccc(C(=O)O)cc2)c2ccccc2c1=O | 11.6%
25 | COc1ccc(-n2c3c(cc(C(=O)N4CCC(C)CC4)c2=O)C(=O)CC(C)(C)C3)cc1 | -2.69%
26 | O=C(NCC(c1ccco1)N1CCCC1)c1ccccc1F (centres unmarked) | 3.76%
27 | O=C(CCn1cncn1)N1CCCC(N2CCN(c3cccc(C(F)(F)F)c3)CC2)C1 (centres unmarked) | -35.8%
28 | CCN(CC)CCOCCOc1ccc(Cl)c2ccccc12 | -68%
29 | CC(=O)Nc1ccc(S(=O)(=O)NNC(=S)NCc2ccco2)cc1 | 12.1%
30 | CNC(=O)c1cc2cc(OC)ccc2oc1=N | 10.4%
31 | COc1cc(CNCCc2ccccc2F)ccc1OCc1ccc(Cl)nc1.Cl | -49.5%
32 | S=C(Nc1ccccc1Cl)NC1CC2CCCC(C1)N2C1CC1 (centres unmarked) | -23.8%
33 | NC(=O)C1(N2CCCCC2)CCN(Cc2ccccc2)CC1 | 2.53%
34 | COc1ccc(S(=O)(=O)n2cccc2)c(OC)c1 | 5.65%
35 | CN(C)/C=N/c1c(C(=O)NCc2ccccc2)nnn1Cc1ccccc1 | -12.2%
36 | COc1ccccc1NC(=O)Cn1cnc2sc(C(=O)Nc3cc(OC)c(OC)c(OC)c3)c(C)c2c1=O | 27.8%
37 | COc1ccc(C2C(C(=O)c3sc(C)nc3C)=C(O)C(=O)N2CCN(C)C)cc1 (centres unmarked) | -6.4%
38 | COc1ccc(S(=O)(=O)NCC2CCCO2)cc1NC(=O)c1ccccc1 (centres unmarked) | -15.4%
39 | CCOC(=O)Cc1ccc(NC(=O)c2ccccc2Br)cc1 | -7.9%
40 | Cc1ccc(NC(=O)Cn2nc(C)c3ccccc3c2=O)c(C)c1 | 10.2%
41 | Cc1ccc(C(=O)N2CCN(c3ncc(C(F)(F)F)cc3Cl)CC2)s1 | -59.8%
42 | O=C(CNCc1ccccc1)Nc1ccc(Oc2ccccc2)cc1 | -18.7%

Row | SMILES | hERG current change (%, negative = inhibition) at 10uM
43 | CCOCCCNC(=S)N(Cc1ccccc1)Cc1nc2ccccc2c(=O)[nH]1 | -22.3%
44 | CCOc1ccc(CC2CC(=O)NC2=O)cc1 (centres unmarked) | 12.5%
45 | CCC(=O)Nc1c(S(=O)(=O)c2ccc(C)cc2)c2nc3ccccc3nc2n1C(C)c1ccccc1 (centres unmarked) | -14.9%
46 | O=C(NCCS(=O)(=O)N1CCN(c2ccccc2)CC1)c1ccc(Br)o1 | -5.85%
47 | CN(C)C1=NC[C@H](Cc2ccccc2)N1CC1CCCCC1 | -14.6%
48 | CN(C)c1ccc(NC(=O)c2ccc(COc3cccc(Cl)c3)o2)cc1 | 0.95%
49 | NC(=O)C1(N2CCCCC2)CCN(Cc2ccc(F)cc2)CC1 | -6.92%
50 | COc1ccc(OCC(=O)N2CCN(C(=O)c3ccccc3)CC2)cc1 | -12.6%
51 | COc1cc(O)c(C(CCN2CCCC2)c2ccc(N(C)C)cc2)c(OC)c1 (centres unmarked) | -10%
52 | CCN(CC)CCCn1c2c(c(SCC(=O)Nc3ccc(C)c(F)c3)nc1=O)CCC2 | -64.5%
53 | CN(C)C(=O)Cn1c(SCC(=O)NC2CCCCC2)nc2ccccc21 | 7.7%
54 | Cc1ccc(Nc2cc(C)nc(N3CCOCC3)n2)cc1 | 6.18%
55 | COC(=O)c1ccc(-c2cc(C(=O)O)c3cc4c(cc3n2)OCCO4)cc1 | -0.776%
56 | CCCn1c2ccccc2c2cnn(CC(=O)N3CCN(C4CCCCC4)CC3)c(=O)c21 | -72.6%
57 | COc1ccc(CNC(=O)c2cnc3cc(C)ccn3c2=O)cc1 | -8.79%
58 | Cc1ccc(S(=O)(=O)N(Cc2ccccc2)c2ccccc2C(=O)NCc2cccnc2)cc1 | -33.2%
59 | O=C(c1cc(COc2ccc(F)cc2Cl)on1)N(Cc1ccncc1)CC1CCCO1 (centres unmarked) | -60.7%
60 | CCN(CC)CCn1c(=N)n(CC(O)c2ccco2)c2ccccc21.Cl (centres unmarked) | -73.2%
61 | Cc1ccc(-n2c(C)cc(C(=O)NS(=O)(=O)c3ccc(C)cc3)c2C)cc1 | -30.8%
62 | CCN(CC(=O)Nc1cc(C)on1)CC(=O)Nc1ccccc1C(F)(F)F | 13.7%
63 | O=C(NCCCN1CCOCC1)c1csc2c1CCCC2 | -7.57%

Row | SMILES | hERG current change (%, negative = inhibition) at 10uM
64 | CCCOc1ccc(C2=CSC3=NCCN23)cc1[N+](=O)[O-] | -73.6%
65 | N#CCCN(CC(=O)O)S(=O)(=O)c1ccccc1 | 5.74%
66 | COc1ccccc1CC(NC(C)=O)C(=O)NC1CCN(C(=O)Nc2ccc(F)cc2)CC1 (centres unmarked) | -1.82%
67 | Cc1ccc(-n2c(-c3ccccc3)n[nH]c2=S)cc1 | 15.6%
68 | Cn1c(=O)n(Cc2ccc(Cl)cc2)c(=O)c2c1nc1n2CCN1Cc1ccco1 | -21.5%
69 | CC(=O)Nc1ccc(NC(=O)CSc2nnc(-c3cccnc3)o2)cc1 | 7.42%
70 | Cc1nc2cc(-c3cccc(F)c3)nn2c(C)c1CCC(=O)NC(C)c1ccc2c(c1)OCCO2 (centres unmarked) | -44.6%
71 | C=CCn1c(SCC(=O)Nc2ccc(F)cc2)nnc1-c1cnccn1 | -58.9%
72 | COc1cc2c(cc1O)[C@@H]1Cc3cc(O)c(OC)cc3[C@H](C2)N1C | 11.3%
73 | COc1ccc(Cn2ccnc2)cc1[N+](=O)[O-] | -0.186%
74 | CCOC(=O)C1CCN(C(=O)CSc2ccc(Cl)cc2)CC1 | -32.5%
75 | CC(C)(C)c1ccc(C(=O)NC2CCN(Cc3ccccc3)CC2)cc1 | -65.3%
76 | CCCC(=O)Nc1cccc(NC(=O)c2ccc3c(c2)OCCO3)c1 | 5.87%
77 | COC(=O)c1cc(OC)c(OC)cc1NC(=O)Cc1cccs1 | 0.709%
78 | CC(=O)N=c1c(C#N)cc2c(=O)n3cccc(C)c3nc2n1Cc1ccco1 | -35.3%
79 | FC(F)(F)c1cccc(Nc2nc(N3CCOCC3)nc(N3CCOCC3)n2)c1 | 15.6%
80 | O=C1NC(=O)C2(Cc3cc([N+](=O)[O-])ccc3N3CCN(C(=O)c4ccccc4)CC32)C(=O)N1 (centres unmarked) | 23%
81 | Cc1nn2cnc3sc4c(c3c2nc1=O)CCCC4 | -3.17%
82 | Cc1ccccc1/C=N/n1c(-c2ccccn2)n[nH]c1=S | 14.7%
83 | O=c1c2ccccc2oc2ccc(NCCCN3CCOCC3)cc12 | -41.9%
